Source: PubChem BioAssay (Tox21)
Values joined by “and” are separate entries in the source; they are usually repeats but may differ in a detail not shown here. Equal entries are not always repeated. Results filed as inconclusive are left out. Where a call stands in place of a potency, no number is given. Where a structure was tested more than once in an assay, its records may differ in their call. Active and inactive are the calls of the source. Unless noted, calls come from the whole dose curve.

assay: qHTS assay to identify small molecule antagonists of the peroxisome proliferator-activated receptor gamma (PPARg) signaling pathway - cell viability counter screen (AID 743194; active = well fitted cell-killing curve with a large enough effect in the repeat runs; note: nearly all actives have a fitted effect of over 55% in size); settings: PPARg-bla HEK293H viability, CellTiter-Glo luminescence, 17 h, co-treated with 50 nM rosiglitazone; series mostly up to 62.6 µM
Method in brief: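 Cytotoxicity counter screen in PPARg-bla HEK293H cells, same wells as reporter assay. Compounds plus 50 nM rosiglitazone (final) for 17 h at 37 C, then viability read by CellTiter-Glo luminescence.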
Potency is the fitted concentration of half-maximal effect.

Question: For CCN(C(=O)N(CC)c1ccccc1)c1ccccc1, which Potency is on record?
Answer: Its Potency is “inactive”.

Question: With ON=C1CCCC1 as the compound, how does the Potency read?
Answer: Its Potency is “inactive”.

Question: With On1ccccc1=S as the compound, how does the Potency read?
Answer: The Potency was 24.3 µM (active).

Question: Which Potency does the source give for Cc1ccc(O)c(C(C)(C)C)c1 here?
Answer: The Potency was “inactive”.

Question: With O=C1c2ccccc2Cc2ccccc21 as the compound, how does the Potency read?
Answer: The Potency was “inactive”.

Question: For CCN1/C(=C/C=C/c2sc3ccccc3[n+]2CC)Sc2ccccc21, which Potency is on record?
Answer: The Potency was 14.6 µM (active).

Question: With O=C(OCC1CO1)C1CCCCC1C(=O)OCC1CO1 (configuration not stated) as the compound, how does the Potency read?
Answer: The Potency was “inactive”.

assay: qHTS assay for small molecule agonists of the antioxidant response element (ARE) signaling pathway (AID 743202; active = well fitted activation curve with a large enough effect in the signal ratio in the repeat runs, not every such curve was filed as active; the % refers to the signal ratio); settings: HepG2 ARE-bla reporter, beta-lactamase FRET, 16 h; series mostly up to 73.3 µM
Method in brief: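 ARE-bla HepG2 cells (beta-lactamase reporter under the antioxidant response element), plated 5 hours, then exposed to compounds 16 hours at 37 C. LiveBLAzer B/G FRET substrate added for 2 hours at room temperature; fluorescence intensity read.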

Question: With Cc1c(C)c2c(c(C)c1O)CCC(C)(COc1ccc(CC3SC(=O)NC3=O)cc1)O2 (configuration not stated) as the compound, how does the Potency read?
Answer: The Potency was 10.6 µM (active).

Question: Which Potency does the source give for COC(=O)C1=C(C)NC(C)=C(C(=O)OCC(C)C)C1c1ccccc1[N+](=O)[O-] (configuration not stated) here?
Answer: Its Potency is 23.7 µM (active).

Question: Which Potency does the source give for O=[N+]([O-])c1ccccc1Nc1ccccc1 here?
Answer: The Potency was “inactive”.

Question: Which Potency does the source give for CCCC1O[C@@H]2C[C@H]3[C@@H]4CCC5=CC(=O)C=C[C@]5(C)[C@H]4[C@@H](O)C[C@]3(C)[C@]2(C(=O)CO)O1 (some centres not stated) here?
Answer: The Potency was 30.7 µM (active) and 54.5 µM (active).

Question: Which Potency does the source give for CCCCCCCCCCC=O here?
Answer: The Potency was “inactive”.

Question: Which Potency does the source give for CC(C)CCCCCCCCCCCCCCC(=O)O here?
Answer: Its Potency is “inactive”.

Question: Which Potency does the source give for CC1=NC(C)OC1C (configuration not stated) here?
Answer: The Potency was 30.6 µM (active).

Question: With CCCCCOC(=O)CCCC as the compound, how does the Potency read?
Answer: The Potency was “inactive”.

Question: For C[C@@H]1C[C@H]2[C@@H]3CCC4=CC(=O)C=C[C@]4(C)[C@@]3(Cl)[C@@H](O)C[C@]2(C)[C@@]1(OC(=O)c1ccco1)C(=O)CCl, which Potency is on record?
Answer: Its Potency is 13.3 µM (active).

Question: Which Potency does the source give for CCCCCCCCS(=O)C(C)Cc1ccc2c(c1)OCO2 (configuration not stated) here?
Answer: Its Potency is 19.7 µM (active).

Question: With O=C1CCCCCN1SSN1CCCCCC1=O as the compound, how does the Potency read?
Answer: The Potency was “inactive”.

Question: For Cc1cccc(S(=O)(=O)O)c1C, which Potency is on record?
Answer: The Potency was “inactive”.

Question: Which Potency does the source give for CSc1ccc(C(=O)c2[nH]c(=O)[nH]c2C)cc1 here?
Answer: Its Potency is “inactive”.

Question: With ON=C1CCCC1 as the compound, how does the Potency read?
Answer: Its Potency is “inactive”.

Question: Which Potency does the source give for On1ccccc1=S here?
Answer: The Potency was 15.2 µM (active).

Question: With O=C1c2ccccc2Cc2ccccc21 as the compound, how does the Potency read?
Answer: The Potency was “inactive”.

Question: With C[C@H]1[C@H]2CC[C@H]3[C@@H]4CC=C5C[C@@H](N(C)C)CC[C@]5(C)[C@H]4CC[C@]23CN1C as the compound, how does the Potency read?
Answer: Its Potency is “inactive”.

Question: With CCN1/C(=C/C=C/c2sc3ccccc3[n+]2CC)Sc2ccccc21 as the compound, how does the Potency read?
Answer: The Potency was 1.16 µM (active).

Question: With O=C(OCC1CO1)C1CCCCC1C(=O)OCC1CO1 (configuration not stated) as the compound, how does the Potency read?
Answer: The Potency was 48.6 µM (active).

assay: qHTS assay for small molecule agonists of the antioxidant response element (ARE) signaling pathway - cell viability counter screen (AID 743203); settings: ARE-bla HepG2 viability, CellTiter-Glo luminescence, 16 h; series mostly up to 73.3 µM; note: nearly all actives have a fitted effect of over 55% in size
Method in brief: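 ARE-bla HepG2 cells were plated, rested 5 h at 37C/5% CO2, then exposed to compounds in DMSO for 16 h. Viability was read as CellTiter-Glo luminescence after 30 min at room temperature, in the same wells as the ARE screen.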

Question: Which Potency does the source give for COc1cc(/C=C/C(=O)O[C@H]2CC[C@]34C[C@]35CC[C@]3(C)[C@@H]([C@H](C)CCC=C(C)C)CC[C@@]3(C)[C@@H]5CC[C@H]4C2(C)C)ccc1O here?
Answer: Its Potency is “inactive”.

Question: With CCCCCCCCCCCCCCCC(=O)OC[C@H](O)[C@H]1OC(=O)C(O)=C1O as the compound, how does the Potency read?
Answer: The Potency was “inactive”.

Question: With Cc1c(C)c2c(c(C)c1O)CCC(C)(COc1ccc(CC3SC(=O)NC3=O)cc1)O2 (configuration not stated) as the compound, how does the Potency read?
Answer: The Potency was 61.1 µM (active) and inactive.

Question: With COC(=O)C1=C(C)NC(C)=C(C(=O)OCC(C)C)C1c1ccccc1[N+](=O)[O-] (configuration not stated) as the compound, how does the Potency read?
Answer: The Potency was “inactive”.

Question: For O=[N+]([O-])c1ccccc1Nc1ccccc1, which Potency is on record?
Answer: Its Potency is “inactive”.

Question: For CN(C)c1ccc(SC#N)cc1, which Potency is on record?
Answer: Its Potency is “inactive”.

Question: For CCCC1O[C@@H]2C[C@H]3[C@@H]4CCC5=CC(=O)C=C[C@]5(C)[C@H]4[C@@H](O)C[C@]3(C)[C@]2(C(=O)CO)O1 (some centres not stated), which Potency is on record?
Answer: Its Potency is “inactive”.

Question: For CCc1cc(Cc2cc(CC)c(N)c(CC)c2)cc(CC)c1N, which Potency is on record?
Answer: Its Potency is 54.5 µM (active).

Question: For CCCCCCCCCCC=O, which Potency is on record?
Answer: The Potency was “inactive”.

Question: With C1CCCC1 as the compound, how does the Potency read?
Answer: Its Potency is “inactive”.

Question: With CC(C)CCCCCCCCCCCCCCC(=O)O as the compound, how does the Potency read?
Answer: The Potency was “inactive”.

Question: With Oc1ccc(Cl)cc1Sc1cc(Cl)ccc1O as the compound, how does the Potency read?
Answer: The Potency was 61 µM (active) and 29.8 µM (active).

Question: With CC1=NC(C)OC1C (configuration not stated) as the compound, how does the Potency read?
Answer: Its Potency is “inactive”.

Question: With C=C(C)C(=O)OCC[N+](C)(C)C as the compound, how does the Potency read?
Answer: The Potency was “inactive”.

Question: With CCCCCOC(=O)CCCC as the compound, how does the Potency read?
Answer: Its Potency is “inactive”.

Question: Which Potency does the source give for CCOC(=O)c1nc(C(Cl)(Cl)Cl)n(-c2ccc(Cl)cc2Cl)n1 here?
Answer: Its Potency is 24.3 µM (active).

Question: For CCC(C)(C)C1CCCCC1OC(C)=O (configuration not stated), which Potency is on record?
Answer: The Potency was “inactive”.

Question: With Clc1ccc2nsnc2c1NC1=NCCN1 as the compound, how does the Potency read?
Answer: Its Potency is “inactive”.

Question: With CC(=O)OCC(C)OC(C)=O (configuration not stated) as the compound, how does the Potency read?
Answer: Its Potency is “inactive”.

Question: Which Potency does the source give for CCCCCCC[N+](CC)(CC)CCCCc1ccc(Cl)cc1 here?
Answer: Its Potency is “inactive”.

Question: With O=C1CCCCCN1SSN1CCCCCC1=O as the compound, how does the Potency read?
Answer: The Potency was “inactive”.

Question: For Cc1cccc(S(=O)(=O)O)c1C, which Potency is on record?
Answer: Its Potency is “inactive”.

Question: For CSc1ccc(C(=O)c2[nH]c(=O)[nH]c2C)cc1, which Potency is on record?
Answer: Its Potency is “inactive”.

Question: Which Potency does the source give for CCN(C(=O)N(CC)c1ccccc1)c1ccccc1 here?
Answer: Its Potency is “inactive”.

Question: For ON=C1CCCC1, which Potency is on record?
Answer: Its Potency is “inactive”.

Question: For On1ccccc1=S, which Potency is on record?
Answer: The Potency was “inactive”.

Question: For Cc1ccc(O)c(C(C)(C)C)c1, which Potency is on record?
Answer: Its Potency is 30.6 µM (active) and inactive.

Question: For O=C1c2ccccc2Cc2ccccc21, which Potency is on record?
Answer: Its Potency is “inactive”.

Question: For C[C@H]1[C@H]2CC[C@H]3[C@@H]4CC=C5C[C@@H](N(C)C)CC[C@]5(C)[C@H]4CC[C@]23CN1C, which Potency is on record?
Answer: The Potency was “inactive”.

Question: For CCN1/C(=C/C=C/c2sc3ccccc3[n+]2CC)Sc2ccccc21, which Potency is on record?
Answer: Its Potency is 13 µM (active).

Question: With O=C(OCC1CO1)C1CCCCC1C(=O)OCC1CO1 (configuration not stated) as the compound, how does the Potency read?
Answer: The Potency was “inactive”.
